The supplement of paper PMC13380429

Legend:
[1] = test system: Vero E6 infected with SARS-CoV-2; assay: morphology score (similarity to uninfected cells); higher = more like uninfected cells; settings: 24 h
[2] = test system: Vero E6 infected with SARS-CoV-2; assay: SARS-CoV-2 infection rate relative to infected DMSO; higher = more infection, active = 60 or less; settings: 24 h

Row | SMILES | morphology score [1] | SARS-CoV-2 infection rate [2]
1 | O=C(OC[C@H]1O[C@@H](OC(=O)c2cc(O)c(O)c(OC(=O)c3cc(O)c(O)c(O)c3)c2)[C@H](OC(=O)c2cc(O)c(O)c(OC(=O)c3cc(O)c(O)c(O)c3)c2)[C@@H](OC(=O)c2cc(O)c(O)c(OC(=O)c3cc(O)c(O)c(O)c3)c2)[C@@H]1OC(=O)c1cc(O)c(O)c(OC(=O)c2cc(O)c(O)c(O)c2)c1)c1cc(O)c(O)c(OC(=O)c2cc(O)c(O)c(O)c2)c1 [tannic-acid] (10 µM) | -0.112 | 114% (inactive)
2 | Cc1oc2nc3c(c(NC(=O)CN4CCCC4=O)c2c1C)CCCC3 (10 µM) | 0.0552 | 103% (inactive)
3 | OC(CN1CCN(c2cccc(Cl)c2)CC1)C(c1ccccc1)c1ccccc1 (centres undefined) (10 µM) | -0.0067 | 96.5% (inactive)
4 | OC[C@H]1O[C@@H](n2cnc3c(NC4CCCC4)ncnc32)[C@H](O)[C@@H]1O [N6-cyclopentyladenosine] (10 µM) | -0.0139 | 109% (inactive)
5 | C[C@@]1(C(=O)O)NCCc2cc(O)c(O)cc21 [salsolinol-1-carboxylic-acid] (10 µM) | -0.0436 | 97.5% (inactive)
6 | FC(F)(F)c1cc(CO[C@H]2CCCN[C@H]2c2ccccc2)cc(C(F)(F)F)c1 (10 µM) | 0.777 | 16% (active)
7 | CN(C)C(=N)NC(=N)N [metformin] (10 µM) | -0.00931 | 108% (inactive)
8 | O=C1Nc2ccccc2C2(CCN(CCc3ccc(C(F)(F)F)cc3)CC2)O1 (10 µM) | -0.158 | 106% (inactive)
9 | CCCC(C)NC(=O)c1ccc(Cl)c(Cl)c1 (centres undefined) (10 µM) | -0.46 | 119% (inactive)
10 | COc1nccc(-c2c(-c3ccc(F)cc3)ncn2[C@H]2CC[C@H](O)CC2)n1 (10 µM) | 0.396 | 85% (inactive)
11 | CC(N)CCCC(C)(C)O (centres undefined) [heptaminol] (10 µM) | -0.15 | 111% (inactive)
12 | c1cc(Nc2cc(C3CC3)n[nH]2)nc(Nc2ccc3[nH]cnc3c2)n1 (0.833333 µM) | -0.282 | 110% (inactive)
13 | O=C1c2ccc(Nc3ccc(F)cc3F)cc2CCc2ccc(OC[C@H](O)CO)cc21 [skepinone-L] (10 µM) | -0.053 | 113% (inactive)
14 | CCS(=O)(=O)N(C)[C@H]1c2cc(C#N)ccc2OC(C)(C)[C@@H]1O [chromanol-293B-(-)-[3R,4S]] (10 µM) | 0.135 | 104% (inactive)
15 | Cc1cc2nc3c(=O)[nH]c(=O)nc-3n(C[C@H](O)[C@H](O)[C@H](O)CO)c2cc1C [riboflavin] (10 µM) | 0.208 | 102% (inactive)
16 | NCC(O)(CS(=O)(=O)O)c1ccc(Cl)cc1 (centres undefined) [2-hydroxysaclofen] (10 µM) | 0.266 | 84.5% (inactive)
17 | CCCCCCOC(=O)CCC(=O)CN [hexaminolevulinate] (10 µM) | 0.0924 | 102% (inactive)
18 | N=C(N)NCCN1CCCCCCC1 [guanethidine] (10 µM) | -0.0499 | 109% (inactive)
19 | C[N@+]1(CC2CC2)CC[C@]23c4c5ccc(O)c4O[C@H]2C(=O)CC[C@@]3(O)[C@H]1C5 [methylnaltrexone] (10 µM) | -0.0178 | 118% (inactive)
20 | c1ccc2c(c1)OC[C@H](CNCCCOc1ccc3c(c1)OCO3)O2 [osemozotan] (10 µM) | 0.0986 | 106% (inactive)
21 | O=C(O)c1ccc(O)c2ncccc12 (10 µM) | 0.022 | 102% (inactive)
22 | C=C1C(=O)[C@]23[C@H](O)[C@H]1CC[C@H]2[C@@]12CO[C@]3(O)[C@@H](O)[C@@H]1C(C)(C)CC[C@@H]2O [Oridonin (Isodonol)] (0.833333 µM) | 0.108 | 97% (inactive)
23 | COc1ccc2c(NC(=O)Nc3cccc(C(F)(F)F)n3)ccnc2c1 (10 µM) | -0.049 | 101% (inactive)
24 | N#Cc1cn([C@@H]2O[C@H](CO)[C@@H](O)[C@H]2O)c2ncnc(N)c12 [toyocamycin] (0.833333 µM) | -0.0555 | 104% (inactive)
25 | CC(O)CN1CCN(CC(=O)[O-])CCN(CC(=O)[O-])CCN(CC(=O)[O-])CC1.[Gd+3] (centres undefined) [gadoteridol] (10 µM) | -0.0781 | 108% (inactive)
26 | O=C(O)CCCN1CCC(O[C@@H](c2ccc(Cl)cc2)c2ccccn2)CC1 [bepotastine] (10 µM) | 0.0921 | 90% (inactive)
27 | O=C(O)CNC(=O)c1ccccc1I [2-iodohippuric-acid] (10 µM) | -0.111 | 110% (inactive)
